Data: PubChem BioAssay (NCATS)
Results filed as inconclusive are left out. Calls of active or inactive are those of the source. Calls come from the whole dose curve; as a rule, active = well fitted curve in the direction sought with a large enough effect; inconclusive = small, poorly fitted or top-dose-only effect, or another doubt; inactive = no such curve, though single readings can be large; an effect the other way counts as inactive or inconclusive.

How the values were obtained:
[1] = target: Cellular tumor antigen p53 (Homo sapiens) (UniProt P04637); assay: Primary qHTS for small molecule compounds that upregulate eGFP-tagged delta133p53alpha (in N-terminal) cells. (AID 2060322); conditions: NCI-H358 eGFP-delta133p53alpha fluorescence, 24 h; activation: stronger effect = higher value;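 note: cells pre-induced with doxycycline then dosed without doxycycline; 0% = DMSO vehicle and 100% = reference activator; nearly all actives have a fitted effect of over 75% in size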
How it was run: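 NCI-H358 cells pre-induced 24 h with 10 ng/ml doxycycline for eGFP-delta133p53alpha, plated dox-free and exposed 24 h at 37C to titrated compounds. Fixed, Hoechst-stained; gated GFP peak intensity by laser scanning cytometry, normalized to DMSO (0%) and 57.5 uM 5-azacytidine (100%).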

[2] = target: Aldehyde dehydrogenase, mitochondrial (Homo sapiens) (UniProt P05091); assay: qHTS for Inhibitors of the Aldehyde Dehydrogenase Family (ALDH2) Primary screen (AID 2061308); conditions: ALDH2 enzyme inhibition qHTS, 1536-well; series mostly up to 56 µM;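 note: plate controls were vehicle for no effect and reference inhibitor for full effect; nearly all actives have a fitted effect of over 55% in size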
[3] = target: Retinaldehyde dehydrogenase 3 (Homo sapiens) (UniProt P47895); assay: qHTS for Inhibitors of the Aldehyde Dehydrogenase Family (ALDH1A3) Primary screen (AID 2061315); conditions: ALDH inhibition qHTS; series mostly up to 56 µM;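 note: plate controls were DMSO vehicle for no effect and reference inhibitor for full effect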

Sequence of Cellular tumor antigen p53 (Homo sapiens) (P04637 whole entry, looked up): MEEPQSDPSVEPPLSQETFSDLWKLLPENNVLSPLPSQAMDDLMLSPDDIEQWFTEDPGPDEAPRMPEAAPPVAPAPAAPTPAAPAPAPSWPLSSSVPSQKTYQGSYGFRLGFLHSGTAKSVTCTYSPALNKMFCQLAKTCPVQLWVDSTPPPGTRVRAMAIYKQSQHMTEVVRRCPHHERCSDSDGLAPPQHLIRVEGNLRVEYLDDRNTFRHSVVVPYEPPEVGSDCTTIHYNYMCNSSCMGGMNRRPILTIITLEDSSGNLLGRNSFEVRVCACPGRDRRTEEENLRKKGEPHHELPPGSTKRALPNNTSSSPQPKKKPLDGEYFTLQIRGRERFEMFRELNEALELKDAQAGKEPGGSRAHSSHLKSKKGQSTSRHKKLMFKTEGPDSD

C/C(=C\C(=O)C(C)C1CCC2C3=C(CCC21C)C1(C)CCC(=O)C(C)(C)C1(O)CC3)C(C)(C)O (stereo unspecified)
inactive: activation [1] -16.8% | Potency [2] | Potency [3]

COc1ccc(/C=C/C(=O)O[C@@H]2[C@@H](OC(C)=O)[C@@H](OC(C)=O)[C@H](O[C@H]3[C@@H]4C=CO[C@@H](O[C@@H]5O[C@H](CO)[C@@H](O)[C@H](O)[C@H]5O)[C@@H]4[C@@]4(CO)O[C@@H]34)O[C@H]2C)cc1O
inactive: activation [1] -16% | Potency [2] | Potency [3]

O=C(Nc1ccc(-c2ccncc2)cc1)N[C@H](CO)c1ccccc1
inactive: activation [1] -25.9% | Potency [2] | Potency [3]

O=C(NCC(O)CO)c1ccncc1Nc1ccc(I)cc1F (stereo unspecified)
inactive: activation [1] 19.6% | Potency [2] | Potency [3]

CC1(C)CCC2(C(=O)O)CCC3(C)C(=CCC4C5(C)CCC(O)C(C)(CO)C5C(O)CC43C)C2C1 (stereo unspecified)
inactive: activation [1] -18.8% | Potency [2] | Potency [3]

CC1OC(O[C@H]2CC[C@@]3(C)C(CC[C@]4(C)C3CC=C3C5CC(C)(C)CC[C@]5(C(=O)OC5OC(CO)C(OC6OC(COC7OCC(O)C(O)C7O)C(O)C(O)C6O)C(O)C5O)CC[C@]34C)C2(C)C)C(O)C(O)C1OC1OCC(OC2OCC(O)C(O)C2O)C(O)C1O (stereo partly specified)
inactive: activation [1] -15.3% | activity change, negative = inhibition [2] -20.7% [at 11.2 µM] | activity change, negative = inhibition [3] 10.3% [at 11.2 µM]

CC1(C)CC[C@]2(C(=O)O)CC[C@]3(C)C(=CCC4[C@@]5(C)C[C@H](O)[C@H](O[C@@H]6OC[C@H](O)[C@H](O)[C@H]6O)[C@@](C)(CO)C5CC[C@]43C)[C@@H]2C1 (stereo partly specified)
inactive: activation [1] -9.16% | Potency [2] | Potency [3]
